Compound activity as filed in PubChem.
USP2a block: blocks human ubiquitin-specific protease USP2a; O75604; USP2 core, Ub-CHOP2 coupled fluorogenic reporter, 485/531; Potency, µM (top dose mostly 38.3 µM), for the others: at the highest dose activity change, negative = inhibition, usual class: inhibitors; actives 0.01% (n = 330,000); AID 463254;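 note: potency is the fitted concentration of half-maximal effect; plate controls were DMSO wells for no effect and full inhibition by NEM control for full effect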
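Deubiquitinase activity read as fluorescence (485/531 nm) after Ub-CHOP2 cleavage activates the enterokinase reporter on its substrate; USP2 core 10nM, Ub-CHOP2 and substrate 25nM each, 30min compound preincubation then 60min RT; data normalized to NEM, curves fitted.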
VDR inh: blocks the human vitamin D receptor; P11473; VDR-SRC2-3 peptide fluorescence polarization, 2 h; Potency, µM, for the others: max response, negative = inhibition, actives largely listed as inhibitors; actives 0.93% (n = 400,000); note: potency is the fitted concentration of half-maximal effect
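VDR–SRC2-3 interaction, FP format. Cmpds 23 nl via pintool, brief spin, 2 h ambient incubation.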
GALK inhibitor: galactokinase (human) inhibition | P51570 | Purified GALK, Kinase-Glo residual ATP luminescence | Potency, µM (series often up to 57.5 µM), for the others: at the highest dose activity change, negative = inhibition, usual class: inhibitors | actives 0.007% (n = 270,000); note: potency is the fitted concentration of half-maximal effect
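5 nM enzyme, 35 uM ATP, 100 uM galactose, 20 mM HEPES pH8.0, 5 mM MgCl2; 1 h RT; residual ATP by Kinase-Glo Plus luminescence, qHTS format.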
PLK1 PBD inh: PLK1 (human) polo-box domain binding inhibition. P53350. Plk1 PBD binding of FITC phosphopeptide, fluorescence polarization. Potency, µM, for the others: max response, negative = inhibition, hits mostly inhibitors. actives 2.8% (n = 360,000). AID 720504; note: potency is the fitted concentration of half-maximal effect; series mostly up to about 57 µM; nearly all actives have a fitted effect of over 65% in size
FBPA coupling cs: counter-screen for Giardia aldolase inhibitors: coupling enzyme system; actives 0.67% (n = 290,000); coupling enzyme system counterscreen, AmpLite Red fluorescence; activity change, negative = inhibition, % at 58.2 µM, hits read low; in the data active = activity change below about -30%
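Counterscreen of the coupled detection system alone, without aldolase: glyceraldehyde-3-phosphate coupling enzymes plus AmpLite Red readout. Compounds at 57.5 uM final, 10 min RT preincubation, 20 min RT reaction, fluorescence 525/598 nm.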
USP1-UAF1 inh: USP1/UAF1 (human) deubiquitinase inhibition | Potency, µM (doses to about 57.1 µM), without a hit: top-dose activity change, negative = inhibition, most hits filed as inhibitors | recombinant USP1/UAF1, Ub-Rhodamine cleavage fluorescence | actives 0.23% (n = 390,000) | O94782; note: potency is the fitted concentration of half-maximal effect; nearly all actives have a fitted effect of over 60% in size
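USP1/UAF1 complex (1 nM) preincubated 15 min at room temperature with compound, then Ub-Rho substrate (150 nM final) added. Kinetic fluorescence at 480/540 nm over 6 reads at 60 s intervals; 50 mM HEPES pH 7.8, 0.5 mM EDTA, 0.1 mg/ml BSA, 1 mM TCEP, 0.01% Tween-20.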
Numbers without * were called inactive; u = inconclusive; x = no result given. The list is not random: actives were taken first. Their share in the collection is about 3.2%. Unless noted, calls come from the whole dose curve; as a rule, active = well fitted curve in the direction sought with a large enough effect; inconclusive = small, poorly fitted or top-dose-only effect, or another doubt; inactive = no such curve, though single readings can be large; an effect the other way counts as inactive or inconclusive. Unless noted, % is set by controls: 0 for no effect and ±100 for the full control effect.

SMILES | USP2a block | VDR inh | GALK inhibitor | PLK1 PBD inh | FBPA coupling cs | USP1-UAF1 inh
CCOC(=O)C1CCCN(C(=O)c2cc(OC)ccc2Br)CC1 (centres undefined) | x | x | x | -4.2% | x | x
CCOc1ccc(N=C/C=C/c2ccccc2)c(O)c1 | 7.4% | u | 4.7% | u | -32.1* | u
COc1ccc(NS(=O)(=O)c2ccc(N)cc2)nn1 | 0.9% | -1.8% | 1.2% | x | -0.5 | x
CSC1=NC(=O)/C(=C\c2cccc3ccccc23)S1 | -4.4% | 79.4µM* | 4.4% | -26.9% | -0.9 | -8.2%
COc1cc(C(=S)N2CCN(C(c3ccccc3)c3ccccc3)CC2)cc(OC)c1O | -0.8% | u | 1.3% | 13.4µM* | -2.6 | -22.7%
Cc1cc(SCNC(=O)c2ccccc2)nc(C(C)C)n1 | -0.3% | -28.3% | -0.4% | 23.8µM* | 0.5 | 4.3%
Cc1cc(C)c2nc(-c3ccccn3)cc(C(=O)NCc3ccc(S(N)(=O)=O)cc3)c2c1 | 10.5% | 1.3% | -0.9% | -2.5% | 2.3 | 1.1%
COc1ccc(NC(=O)[C@@H]2[C@@H]3C(=O)N(C4CCCCC4)C(=O)[C@@H]3C3c4ccccc4C=CN32)cc1 (some centres undefined) | -6.5% | -1.4% | 2.8% | 11.7% | -30.6* | 31.6µM*
COc1ccc(Cc2nc3ccccc3n2CC(=O)N/N=C/c2ccccc2)cc1OC | -0.1% | 4.2% | 0.7% | 0.1% | -23.7 | -17.1%
Cc1ccn2c(=O)nc(SCC(=O)N3CCCc4ccccc43)nc2c1 | 0.6% | 11.3% | x | -10.1% | x | -9.0%
CC(=O)n1c2ccccc2c2nc3ccccc3nc21 | 0.2% | -12.7% | 2.7% | -3.1% | 7.0 | -11.6%
CN(C)S(=O)(=O)c1cccc(NC(=O)COC(=O)CCOc2ccccc2)c1 | 3.1% | 1.6% | 8.4% | -7.1% | -0.1 | -7.1%
COc1ccc(/C=N/NC(=O)c2ccco2)cc1Cn1nc(C)cc1C | -0.2% | -28.8% | 0.6% | 7.2% | 4.5 | -16.8%
O=C1C=C(Nc2cccc3cccnc23)c2ccccc2C1=O | -0.9% | u | -4.3% | -10.5% | -64.5* | 17.8µM*
Cc1ccc(NC(=O)CSc2c3c(nc4ccccc24)CCCC3)cc1F | x | -29.4% | x | x | x | -16.1%
O=C(Nc1ccc(OCc2ccccc2)cc1)c1ccccc1 | 1.0% | u | 0.4% | -5.5% | -0.1 | -10.4%
c1ccc(Nc2cccc3c(Nc4ccccc4)cccc23)cc1 | 0.0% | -4.1% | -0.7% | 0.7% | -17.6 | -20.5%
COc1ccc(C(=O)COC(=O)CN2C(=O)C3C4CCC(C4)C3C2=O)cc1 (centres undefined) | 1.2% | -19.6% | -0.5% | 23.8µM* | 0.7 | -13.7%
COc1ccc(NC(=O)CN(C)C(=O)c2ccc(=O)[nH]c2)cc1 | -2.5% | 14.8% | 8.5% | 8.7% | -2.0 | -5.9%
O=C(N/N=C\c1ccc(CN(Cc2ccc(Cl)cc2)S(=O)(=O)c2ccccc2)o1)C(=O)Nc1ccc(F)cc1 | -0.3% | -22.0% | -0.3% | 26.7µM* | 2.1 | -19.2%
CC(C)(C)OC(=O)N1CC=C2C(C#N)=C(N)C(C#N)(C#N)C(c3cccs3)C2C1 (centres undefined) | 3.9% | 35.5µM* | 0.2% | -16.7% | -29.6 | u
CCOC(=O)c1cc2c(=O)n3ccccc3nc2n(Cc2ccco2)c1=NC(=O)c1cccc(OC)c1 | -0.8% | 0.6% | 1.1% | -6.9% | 2.8 | 31.8%
Nc1ncc(Br)cc1N=Cc1ccccc1 | 23.0% | -4.0% | -1.2% | -5.7% | -47.8* | -13.6%
COc1ccc(C(=O)OCC2CC(c3ccccc3)N(C)O2)cc1 (centres undefined) | 1.0% | 7.5% | -4.0% | -7.1% | -1.3 | -1.2%
CCN1CCN(c2cc(N3CCN(C(=O)c4ccco4)CC3)c3c4c(onc24)-c2ccccc2C3=O)CC1 | 0.4% | -5.5% | 9.3% | 39.7% | -30.4* | u
CC1CCc2c(sc3nnn(Cc4ccccc4Cl)c(=O)c23)C1 (centres undefined) | x | -6.1% | x | x | x | -42.6%
Cc1cc(C)n(CC(O)CN(c2ccccc2)S(=O)(=O)c2ccccc2)n1 (centres undefined) | -0.1% | -4.9% | -2.6% | -3.6% | 1.5 | -0.5%
COc1ccc(C(=O)Nc2ccccc2C(=O)NC(C)C)cc1OC | 10.6% | u | 0.4% | 26.7µM* | 2.9 | 1.7%
Cc1nc(C(C)N(C)Cc2nc(Cc3ccccc3F)no2)c(C)s1 (centres undefined) | 2.4% | -2.7% | -2.1% | 0.1% | 2.0 | -7.6%
C=CCN(c1ccc(C(=O)Nc2ccc(NC(C)=O)cc2)cc1)S(C)(=O)=O | -1.3% | 35.5µM* | 1.0% | 21.2µM* | 0.7 | -12.8%
